Most compounds without a hit are left out; they make up all but 19% or so of the library.
HT1080-NT tox: kills 2HG-producing HT-1080-NT fibrosarcoma cells | HT-1080-NT fibrosarcoma viability, CellTiter-Glo ATP luminescence, 48 h | Potency, µM (doses to about 46.1 µM), most hits filed as cytotoxic | 1.6% of 360,000 active | AID 686970;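 note: NT is the 2HG producing partner of a matched IDH1 knockdown line; nearly all actives have a fitted effect of over 55% in size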
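Viability by CellTiter-Glo luminescence after 48 h compound exposure at 37C of HT-1080-NT cells (750/well, RPMI, 5% FBS). % activity scaled between DMSO wells and medium-only wells, then curve-fitted and categorized by curve class.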
KB-3-1 tox: kills parental KB-3-1 adenocarcinoma cells; AID 1347075; 1.4% of 400,000 active; Potency, µM (titrated, usually from 46.1 µM), most hits filed as cytotoxic; KB-3-1 viability, CellTiter-Glo ATP luminescence, 72 h; note: nearly all actives have a fitted effect of over 60% in size
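Screening of KB-3-1 cells (DMEM, 10% FBS, phenol-red free) ran from lowest to highest compound concentration; after 72 h at 37 °C viability was read luminescently and curves fitted.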
HT1080 IDH1KD tx: HT-1080 IDH1 knockdown cell toxicity (counter line) | HT-1080 IDH1 knockdown viability, ATP luminescence, 48 h | Potency, µM (highest dose often 46.1 µM), most hits filed as cytotoxic | 2% of 360,000 active
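Luminescent ATP read-out (CellTiter-Glo, 10 min at room temperature) after 48 h compound exposure at 37 °C gave viability of IDH1-knockdown HT-1080 cells. Activity was normalised to DMSO and cell-free wells, then fitted as concentration-response curves.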
DT40 TDP1 CPT: DT40-hTDP1 cell growth loss with CPT; chicken DT40 Tdp1-/-;hTDP1 cells + 20 nM CPT, ATP luminescence, 48 h; Potency, µM (series often up to 46.2 µM), actives largely listed as inhibitors; 12% of 420,000 active; AID 686979; note: nearly all actives have a fitted effect of over 55% in size
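Chicken DT40 Tdp1-/- cells complemented with human TDP1, 400 cells/well, exposed to compounds plus 20 nM camptothecin for at least 48 h at 37 C; viability read as ATP content by CellTiter-Glo luminescence.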
DT40 TDP1 no CPT: qHTS for Inhibitors of human tyrosyl-DNA phosphodiesterase 1 (TDP1): qHTS in cells in absence of CPT | Potency, µM (titrated, usually from 46.2 µM), hits mostly inhibitors | DT40 Tdp1-/- hTDP1 cells, no CPT, ATP luminescence, 48 h | 15% of 420,000 active; note: nearly all actives have a fitted effect of over 55% in size
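Cells were dispensed at 400 per well, compounds added by pin tool, plates incubated ≥48 hr at 37 °C, then CellTiter-Glo added for 30 min at room temperature before luminescence reading. Line: DT40 Tdp1-/- complemented with hTDP1; camptothecin omitted.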
KB-V1 cytotox: kills drug-selected multidrug resistant KB-V1 cells; 3.4% of 400,000 active; Potency, µM (top dose mostly 46.1 µM), hits mostly cytotoxic; KB-V1 MDR cells viability, CellTiter-Glo, 72 h; AID 1347076; note: nearly all actives have a fitted effect of over 60% in size
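KB-V1, DMEM (no phenol red) + 10% FBS; cpd pin-transferred, titration series; 72 h, 37 degrees C; CellTiter-Glo, luminescence. Data normalized, curve-fit.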
Hits are given with their value; . = inactive; ? = inconclusive; / = no result given; ! = a repeat was not active; [ ] = dose if it differs, or a comment. Calls come from the whole dose curve; as a rule, active = well fitted curve in the direction sought with a large enough effect; inconclusive = small, poorly fitted or top-dose-only effect, or another doubt; inactive = no such curve, though single readings can be large; an effect the other way counts as inactive or inconclusive.

SMILES | HT1080-NT tox | KB-3-1 tox | HT1080 IDH1KD tx | DT40 TDP1 CPT | DT40 TDP1 no CPT | KB-V1 cytotox
COc1ccc(NC(=O)/C(C#N)=C/c2cc(C)n(-c3ccc(N4CCOCC4)c([N+](=O)[O-])c3)c2C)cc1 | . | . | . | 3.66µM | 2.31µM | .
CCN(CC)CCCNc1ccc2ncn3c4ccc(O)cc4c(=O)c1c23 | . | 23µM | ? | 0.15µM | 0.15µM | ?
O=C(Nc1ccccc1)C1Cc2c(-c3ccc(Cl)cc3)ccnc2O1 (stereo unspecified) | . | . | . | ? | ? | ?
CSc1nc2sc(-c3ccccc3)cc2c(=O)n1N | . | ? | . | ? | ? | 9.2µM
CCCCCCN1CCN(C2CN(CCc3ccccc3)S(=O)(=O)C2)CC1 (stereo unspecified) | . | . | . | ? | 16µM | .
COc1ccc(-c2ccc(-c3cc(=O)oc4c(C(C)C)ccc(C)c34)cc2)cc1 | . | . | . | 23.1µM | 20.6µM | .
COC(=O)c1cc(NS(=O)(=O)c2ccc(N3CCOCC3)c(NC(C)=O)c2)cc(C(=O)OC)c1 | . | . | . | . | . | .
O=C(NCCS(=O)(=O)N1CCN(c2ccccc2F)CC1)c1cc(=O)c2ccccc2o1 | . | . | . | . | ? | .
CC1CC1C(=O)Nc1ccc(S(=O)(=O)N2CCCCC2)cc1 (stereo unspecified) | . | . | . | 23.1µM | 20.6µM | 10.3µM
Cc1ccc(S(=O)(=O)O/N=C2\CCCc3ccccc32)cc1 | . | . | . | . | . | .
CN1C2CCC1/C(=C/c1cccn1C)C(=O)/C2=C\c1cccn1C | . | . | . | 23µM | 16µM | .
O=S(=O)(c1cccc(F)c1)N1CCC(Oc2ccc(-n3cnnn3)cc2)CC1 | / | / | / | 16.4µM | 14.6µM | /
O=C(Nc1ccc(-c2cscn2)cc1)C1CCCN(Cc2ccccc2)C1 (stereo unspecified) | ? | ? | ? | ? | ? | .
Fc1ccc(-c2csc(Nc3ccccn3)n2)c(F)c1 | ? | 18µM | ? | ? | ? | ?
Cc1ccc(Cn2c(=O)n(CC3CCC(C(=O)N4CCC(C)CC4)CC3)c(=O)c3sccc32)cc1 (stereo unspecified) | / | . | / | ? | ? | .
COc1ccc(S(=O)(=O)N(CC(=O)NCCSc2ccccc2)c2ccc(Cl)cc2)cc1 | / | . | / | 16µM | 12µM | .
CCOC(=O)c1ccc(-n2c(CN3CCC(O)CC3)nc3ccc([N+](=O)[O-])cc3c2=O)cc1 | . | . | . | 21µM | ? | .
CN(C)c1c(Cl)cc(/C=C2\C=Cc3ccccc32)cc1Cl | / | . | / | ? | ? | .
COCCOC(=O)C1=C(C)NC(=S)NC1/C=C/c1ccccc1 (stereo unspecified) | . | . | . | . | ? | .
COc1ccccc1NC(=O)c1ccc(NC(=O)Cc2n[nH]c(=O)c3ccccc23)cc1 | . | . | . | . | . | .
CCN(CC)S(=O)(=O)c1ccc(S(=O)(=O)N2CCCC2)cc1 | . | . | . | . | . | .
COc1ccc(Cc2nc3ccc(C(=O)NCCCN4CCN(C)CC4)cc3o2)cc1 | / | . | / | ? | ? | .
O=C(NC1CCCC1)C(C1CC1)n1c(-c2ccnc3ccccc23)nc2ccccc21 (stereo unspecified) | . | . | . | ? | ? | ?
COc1ccc(C(=O)COC(=O)[C@@H](NS(=O)(=O)c2ccccc2)C(C)C)cc1 | . | / | . | . | ? | /
CC(C)[C@H](NC(=O)[C@@H]1CSC2c3ccccc3C(=O)N21)C(=O)NC1CCCCC1 (stereo partly specified) | . | . | . | ? | ? | .
SMILES | HT1080-NT tox | KB-3-1 tox | HT1080 IDH1KD tx | DT40 TDP1 CPT | DT40 TDP1 no CPT | KB-V1 cytotox
COc1ccc(-c2csc(C(C)(O)c3cccc(F)c3)n2)cn1 (stereo unspecified) | . | . | ? | 23.1µM | 23.1µM | .
COc1cccc(NC(=O)Nc2cccs2)c1 | . | . | . | ? | ? | .
O=c1cc(-c2ccccc2)[nH]c2ccc(F)cc12 | ? | 1.2µM | 2.3µM | 0.92µM | 0.52µM | ?
CC1CCCCN1C(=O)CN1CCC(c2nc3ccc(Cl)cc3[nH]2)CC1 (stereo unspecified) | . | . | . | ? | 23µM | .
CC(C)C[C@H]1CNC(=O)C(=O)N1C[C@@H]1CCCN1C[C@H](Cc1ccccc1)N1C[C@H](CC(C)C)N(CCc2ccccc2)C(=O)C1=O | . | ? | . | ? | ? | .
COC(=O)c1c(OCc2ccccn2)cc(=O)n2c1CCN(C(=O)c1n[nH]c3c1CCCC3)CC2 | / | / | / | . | . | /
CCOC(=O)c1[nH]c2ccc(OCC)cc2c1NC(=O)CN1CCN(c2ccccn2)CC1 | . | . | . | ? | 16µM | .
CCn1c(O)c(N=NC(=O)CNC(=O)c2cccnc2)c2ccccc21 | . | . | . | . | ? | ?
CCC1(C2CCN(C(=O)c3ccccc3C)CC2)NC(=O)N(CCc2scnc2C)C1=O (stereo unspecified) | / | / | / | .[9.04 µM] | . | /
CCOC(=O)C1CCCN(S(=O)(=O)c2ccc3c(c2)CC(C)N3C(=O)C2CC2)C1 (stereo unspecified) | . | . | . | 18µM | . | .
COc1ccc(CNC[C@@H](CCCCN(C)Cc2ccc(OC)cc2)N2C[C@H](c3ccccc3)N(CCc3ccc(Cl)c(Cl)c3)C(=O)C2=O)cc1 | 18.4µM | . | 23.1µM | ? | 4.11µM | .
COc1cccc(-c2ccc3c(c2)O[C@H](CN(C)C(=O)c2ccccc2F)[C@H](C)CN([C@H](C)CO)S3(=O)=O)c1 | . | ? | . | ? | 21µM | ?
CC(C)C(C)NC(=O)COC(=O)c1cccc(C(=O)OCC(=O)NC(C)C(C)C)n1 (stereo unspecified) | . | . | . | . | . | .
Cc1c(C(=O)Nc2ccc(S(=O)(=O)NCC3CCCO3)cc2)cccc1[N+](=O)[O-] (stereo unspecified) | . | . | . | ? | ? | .
CSc1nc(Cl)c(Cc2ccc(OC(C)C)cc2)c(N2CCOCC2)n1 | . | 9.2µM | ? | ? | ? | ?
CN(C)c1ccc(-c2nc3cnccn3c2Nc2cccc(C(F)(F)F)c2)cc1 | / | . | / | 26µM | ? | .
O=C(O)C(c1ccccc1)C1CCCCC1O (stereo unspecified) | . | . | . | . | . | .
Cc1ccc(NC(=O)CSc2nc3ccccc3n2CC(=O)N(C)C2CCCCC2)cc1C | / | . | / | ? | 18µM | .
CCCS(=O)(=O)NC(=O)C1(C)CCCN(C(=O)c2oc3ccccc3c2C)C1 (stereo unspecified) | . | . | . | . | . | .
CC1=C(C(=O)OC2CCCCCC2)C(c2cccc(Cl)c2)CC(=O)N1 (stereo unspecified) | / | ? | / | 18µM | 18µM | .
CNC(=S)N1N=C(c2ccccc2)CC1c1ccc(OC)c(OC)c1 (stereo unspecified) | . | . | . | . | . | .
COc1ccc2c(c1)[C@H]1[C@H](CO2)[C@H](c2ccccc2)[C@]2(C)C(=O)Nc3cc(Cl)ccc3C(=O)N12 | . | . | . | ? | ? | .
COc1ccc(CO[C@@H]2O[C@H](CO)[C@@H](O)[C@H](O)[C@H]2NC(C)=O)cc1OC | . | . | . | . | . | .
COc1ccc(NC(=O)c2ccc3c(=O)n4nc(Nc5cccc(Cl)c5C)sc4nc3c2)cc1 | / | . | / | 2.9µM | 3.3µM | ?
CC(=O)c1c(C)[nH]c(C(=O)CSc2nnc(-c3cccs3)n2Cc2ccccc2)c1C | . | . | . | ? | ? | 5.8µM
O=S(=O)(O)c1cccnc1SCc1ccccc1 | . | . | . | . | . | .
c1ccc(C(c2ccccc2)N2CCN(Cc3nnnn3C3CCCC3)CC2)cc1 | . | . | . | ? | 16µM | ?
Cc1ccc(NCSc2ccc(Cl)cc2)cc1 | . | . | . | ? | ? | ?
CCOc1ccc(NC(=O)c2cnn3c2NC(c2cccc(OC)c2)=CC3c2ccccc2)cc1 (stereo unspecified) | / | . | / | 21µM | 21µM | .
CCOc1ccccc1OCC(=O)Nc1ccc(S(=O)(=O)N(C)C)cc1 | . | . | . | . | . | .

From PubChem BioAssay
